Measurements as given in PubChem BioAssay (NCATS).
Inconclusive results are not listed. Where a call stands in place of a potency, no number is given. A number with no mark means an inactive call. Calls of active or inactive are those of the source. Calls come from the whole dose curve; as a rule, active = well fitted curve in the direction sought with a large enough effect; inconclusive = small, poorly fitted or top-dose-only effect, or another doubt; inactive = no such curve, though single readings can be large; an effect the other way counts as inactive or inconclusive.

Columns and labels:
[1] = qHTS of pediatric cancer cell lines to identify multiple opportunities for drug repurposing: Primary screen for DAOY cells (AID 1347090); note: nearly all actives have a fitted effect of over 55% in size; note: potency is the fitted concentration of half-maximal effect
Outline: (§1)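 Eight- or eleven-point concentration series, 48 h treatment at 37 degrees C in growth media; readout CellTiter-Glo luminescence. Potency and efficacy were taken from the concentration-response curves.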

[2] = qHTS of pediatric cancer cell lines to identify multiple opportunities for drug repurposing: Primary screen for SJ-GBM2 cells (AID 1347091); note: potency is the fitted concentration of half-maximal effect
Outline: as §1

[3] = qHTS of pediatric cancer cell lines to identify multiple opportunities for drug repurposing: Primary screen for A673 cells (AID 1347092); note: nearly all actives have a fitted effect of over 45% in size; note: potency is the fitted concentration of half-maximal effect
Outline: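 Cell viability of A673 measured by CellTiter-Glo ATP luminescence after 48 hours compound exposure. Dilution series spanned 0.78 nM to 46 µM (MIPE, 11-point) or 0.59 nM to 46 µM (NPC, 8-point); bortezomib 2.3 uM positive control.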

[4] = qHTS of pediatric cancer cell lines to identify multiple opportunities for drug repurposing: Primary screen for SK-N-MC cells (AID 1347093); note: potency is the fitted concentration of half-maximal effect
Outline: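 Metabolically active cells were quantified by ATP-dependent luminescence (CellTiter-Glo, 15 min at room temperature) following 48 h treatment. Cells had been plated at 500-1,000 per well and settled for 5 h beforehand.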

[5] = qHTS of pediatric cancer cell lines to identify multiple opportunities for drug repurposing: Primary screen for BT-37 cells (AID 1347094); note: potency is the fitted concentration of half-maximal effect
Outline: (§2)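 Cells seeded at 500-1,000 cells/well in growth media, rested 5 hours at 37 degrees C, 5% CO2, then dosed; MIPE compounds at 11-point (from 0.78 nM) and NPC at 8-point (from 0.59 nM) final concentrations. Viability by CellTiter-Glo luminescence after 48 hours.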

[6] = qHTS of pediatric cancer cell lines to identify multiple opportunities for drug repurposing: Primary screen for NB-EBc1 cells (AID 1347095); note: potency is the fitted concentration of half-maximal effect
Outline: as §2

[7] = qHTS of pediatric cancer cell lines to identify multiple opportunities for drug repurposing: Primary screen for U-2 OS cells (AID 1347096); note: nearly all actives have a fitted effect of over 50% in size
Outline: (§3)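 Cells (500-1,000/well) in growth media were settled 5 h at 37 degrees C, then given compounds for 48 h. Viability was read as CellTiter-Glo luminescence. Primary runs used MIPE at 11 points (0.78 nM-46 µM) and NPC at 8 points (0.59 nM-46 µM); follow-ups used 11 points.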

[8] = qHTS of pediatric cancer cell lines to identify multiple opportunities for drug repurposing: Primary screen for SK-N-SH cells (AID 1347098);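 note: DMSO served as neutral control and bortezomib at 2.3 µM as positive control; nearly all actives have a fitted effect of over 65% in size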
Outline: (§4)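 Cells (500-1,000/well) rested 5 h, then received compounds for 48 h; metabolically active cells were measured by CellTiter-Glo luminescence. Final concentrations spanned up to 46 µM (MIPE, 11-point) or 0.59 nM-46 µM (NPC, 8-point) in primary screens, 11-point in follow-ups.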

[9] = qHTS of pediatric cancer cell lines to identify multiple opportunities for drug repurposing: Primary screen for NB1643 cells (AID 1347099); note: nearly all actives have a fitted effect of over 50% in size
Outline: as §2

[10] = qHTS of pediatric cancer cell lines to identify multiple opportunities for drug repurposing: Primary screen for LAN-5 cells (AID 1347100)
Outline: as §3

[11] = qHTS of pediatric cancer cell lines to identify multiple opportunities for drug repurposing: Primary screen for BT-12 cells (AID 1347101); note: nearly all actives have a fitted effect of over 25% in size; note: potency is the fitted concentration of half-maximal effect
Outline: as §4

[12] = qHTS of pediatric cancer cell lines to identify multiple opportunities for drug repurposing: Primary screen for Rh18 cells (AID 1347102); note: nearly all actives have a fitted effect of over 65% in size
Outline: as §3

[13] = qHTS of pediatric cancer cell lines to identify multiple opportunities for drug repurposing: Primary screen for OHS-50 cells (AID 1347103); note: nearly all actives have a fitted effect of over 40% in size
Outline: as §4

[14] = qHTS of pediatric cancer cell lines to identify multiple opportunities for drug repurposing: Primary screen for RD cells (AID 1347104); note: nearly all actives have a fitted effect of over 55% in size; note: potency is the fitted concentration of half-maximal effect
Outline: as §2

[15] = qHTS of pediatric cancer cell lines to identify multiple opportunities for drug repurposing: Primary screen for MG 63 (6-TG R) cells (AID 1347105); note: nearly all actives have a fitted effect of over 50% in size
Outline: as §2

[16] = qHTS of pediatric cancer cell lines to identify multiple opportunities for drug repurposing: Primary screen for control Hh wild type fibroblast cells (AID 1347106);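 note: series mostly up to about 46 µM; a drop in luminescence marks cytotoxicity and a rise apparent proliferation; nearly all actives have a fitted effect of over 55% in size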
Outline: as §3

[17] = qHTS of pediatric cancer cell lines to identify multiple opportunities for drug repurposing: Primary screen for Rh30 cells (AID 1347107); note: series mostly up to about 46 µM; nearly all actives have a fitted effect of over 75% in size
Outline: as §3

[18] = qHTS of pediatric cancer cell lines to identify multiple opportunities for drug repurposing: Primary screen for Rh41 cells (AID 1347108);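 note: series mostly up to about 46 µM; luminescence drop marks cytotoxic hits; nearly all actives have a fitted effect of over 70% in size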
Outline: as §2

[19] = qHTS of pediatric cancer cell lines to identify multiple opportunities for drug repurposing: Confirmatory screen for A673 cells (AID 1347110);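 note: cells exposed to compound for 48 h before the viability read; nearly all actives have a fitted effect of over 65% in size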
Outline: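 Viability was read as ATP luminescence (CellTiter-Glo) after 48 h of compound exposure at 37 C in A673 cells seeded at 500-1,000/well. Titrations reached 46 uM final, with 11 points in the confirmatory screen. Concentration-response curves were fitted directly.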

[20] = qHTS of pediatric cancer cell lines to identify multiple opportunities for drug repurposing: Primary screen for Saos-2 cells (AID 1347097); note: nearly all actives have a fitted effect of over 40% in size
Outline: as §2

## C[C@H]1C[C@@H]2[C@H]([C@@H](O)C[C@@]3(C)[C@H]2CC[C@]3(O)C(=O)CO)[C@@]2(C)C=CC(=O)C=C12
[1]
  Potency: inactive
[2]
  Potency: inactive
[3]
  Potency: inactive
[4]
  Potency: inactive
[5]
  Potency: inactive
[6]
  Potency: inactive
[7]
  Potency: inactive
[8]
  Potency: inactive
[9]
  Potency: inactive
[10]
  Potency: inactive
[11]
  Potency: inactive
[12]
  Potency: inactive
[13]
  Potency: inactive
[14]
  Potency: inactive
[15]
  Potency: inactive
[16]
  Potency: inactive
[17]
  Potency: inactive
[18]
  Potency: inactive
[19]
  Potency: inactive

## CCOC(=O)NNc1nncc2ccccc12
[1]
  Potency: inactive
[2]
  Potency: inactive
[3]
  Potency: inactive
[4]
  Potency: inactive
[5]
  Potency: inactive
[6]
  Potency: inactive
[7]
  Potency: inactive
[8]
  Potency: inactive
[9]
  Potency: inactive
[10]
  Potency: inactive
[11]
  Potency: inactive
[12]
  Potency: inactive
[13]
  Potency: inactive
[14]
  Potency: inactive
[15]
  Potency: inactive
[16]
  Potency: inactive
[17]
  Potency: inactive
[18]
  Potency: inactive

## CCCCN(CCCC)C(C(N)=O)c1ccc(OC)cc1 (configuration not stated)
[1]
  Potency: inactive
[2]
  Potency: inactive
[3]
  Potency: inactive
[4]
  Potency: inactive
[5]
  Potency: inactive
[6]
  Potency: inactive
[7]
  Potency: inactive
[20]
  Potency: inactive
[8]
  Potency: inactive
[9]
  Potency: inactive
[11]
  Potency: inactive
[14]
  Potency: inactive
[15]
  Potency: inactive
[16]
  Potency: inactive
[17]
  Potency: inactive
[18]
  Potency: inactive

## COC(=O)CCCCC(CCSS/C(CCO)=C(\C)N(C=O)Cc1cnc(C)nc1N)SC(C)=O (configuration not stated)
[1]
  Potency: inactive
[2]
  Potency: inactive
[3]
  Potency: inactive
[4]
  Potency: inactive
[5]
  Potency: inactive
[6]
  Potency: inactive
[7]
  Potency: inactive
[8]
  Potency: inactive
[9]
  Potency: inactive
[10]
  Potency: inactive
[11]
  Potency: inactive
[12]
  Potency: inactive
[13]
  Potency: inactive
[14]
  Potency: inactive
[15]
  Potency: inactive
[16]
  Potency: inactive
[18]
  Potency: inactive

## COCCc1ccccn1
[1]
  Potency: inactive
[2]
  Potency: inactive
[3]
  Potency: inactive
[4]
  Potency: inactive
[5]
  Potency: inactive
[6]
  Potency: inactive
[7]
  Potency: inactive
[8]
  Potency: inactive
[9]
  Potency: inactive
[10]
  Potency: inactive
[11]
  Potency: inactive
[12]
  Potency: inactive
[13]
  Potency: inactive
[14]
  Potency: inactive
[15]
  Potency: inactive
[16]
  Potency: inactive
[18]
  Potency: inactive

## C/C(=N\O)[C@@H](C)NCC(C)(C)CN[C@H](C)/C(C)=N/O
[1]
  Potency: inactive
[2]
  Potency: inactive
[3]
  Potency: inactive
[4]
  Potency: inactive
[5]
  Potency: inactive
[7]
  Potency: inactive
[20]
  Potency: inactive
[8]
  Potency: inactive
[9]
  Potency: inactive
[10]
  Potency: inactive
[11]
  Potency: inactive
[13]
  Potency: inactive
[14]
  Potency: inactive
[16]
  Potency: inactive
[17]
  Potency: inactive
[18]
  Potency: inactive

## COc1cc(C(=O)OC(COCCC(C)C)CN2CCOCC2)cc(OC)c1OC (configuration not stated)
[1]
  Potency: inactive
[2]
  Potency: inactive
[3]
  Potency: inactive
[4]
  Potency: inactive
[5]
  Potency: inactive
[7]
  Potency: inactive
[20]
  Potency: inactive
[9]
  Potency: inactive
[10]
  Potency: inactive
[11]
  Potency: inactive
[12]
  Potency: inactive
[13]
  Potency: inactive
[14]
  Potency: inactive
[15]
  Potency: inactive
[16]
  Potency: inactive
[17]
  Potency: inactive
[18]
  Potency: inactive

## Cc1oc(=O)oc1COC(=O)[C@@H]1N2C(=O)[C@@H](NC(=O)[C@H](N)c3ccccc3)[C@H]2SC1(C)C
[1]
  Potency: inactive
[2]
  Potency: inactive
[3]
  Potency: inactive
[4]
  Potency: inactive
[5]
  Potency: inactive
[7]
  Potency: inactive
[20]
  Potency: inactive
[8]
  Potency: inactive
[9]
  Potency: inactive
[10]
  Potency: inactive
[11]
  Potency: inactive
[12]
  Potency: inactive
[13]
  Potency: inactive
[15]
  Potency: inactive
[16]
  Potency: inactive
[17]
  Potency: inactive
[18]
  Potency: inactive

## CN1CC[C@H](c2c(O)cc(O)c3c(=O)cc(-c4ccccc4Cl)oc23)[C@H](O)C1
[1]
  Potency: 531 nM (active)
[2]
  Potency: 106 nM (active)
[3]
  Potency: 106 nM (active)
[4]
  Potency: 266 nM (active)
[5]
  Potency: 347 nM (active)
[6]
  Potency: 133 nM (active)
[11]
  Potency: 276 nM (active)
[14]
  Potency: 596 nM (active)
[16]
  Potency: inactive
[17]
  Potency: inactive

## N=C(N)c1ccc(OCCCOc2ccc(C(=N)N)cc2)cc1
[1]
  Potency: inactive
[2]
  Potency: inactive
[3]
  Potency: inactive
[4]
  Potency: inactive
[5]
  Potency: inactive
[7]
  Potency: inactive
[20]
  Potency: inactive
[9]
  Potency: inactive
[10]
  Potency: inactive
[11]
  Potency: 2190 nM (active)
[12]
  Potency: inactive
[13]
  Potency: inactive
[14]
  Potency: inactive
[15]
  Potency: inactive
[16]
  Potency: inactive
[17]
  Potency: inactive
[18]
  Potency: inactive
[19]
  Potency: inactive

## N#CSCC(=O)O
[1]
  Potency: inactive
[2]
  Potency: inactive
[3]
  Potency: inactive
[4]
  Potency: inactive
[5]
  Potency: inactive
[6]
  Potency: inactive
[7]
  Potency: inactive
[8]
  Potency: inactive
[9]
  Potency: inactive
[11]
  Potency: inactive
[14]
  Potency: inactive
[15]
  Potency: inactive
[16]
  Potency: inactive
[17]
  Potency: inactive
[18]
  Potency: inactive

## CC(NN)c1ccccc1 (configuration not stated)
[1]
  Potency: inactive
[2]
  Potency: inactive
[3]
  Potency: inactive
[4]
  Potency: inactive
[5]
  Potency: inactive
[7]
  Potency: inactive
[20]
  Potency: inactive
[8]
  Potency: inactive
[9]
  Potency: inactive
[10]
  Potency: inactive
[11]
  Potency: inactive
[12]
  Potency: inactive
[14]
  Potency: inactive
[15]
  Potency: inactive
[16]
  Potency: inactive
[17]
  Potency: inactive
[18]
  Potency: inactive

## O=C(CCCl)NCc1ccccc1
[1]
  Potency: inactive
[2]
  Potency: inactive
[3]
  Potency: inactive
[4]
  Potency: inactive
[5]
  Potency: inactive
[6]
  Potency: inactive
[7]
  Potency: inactive
[8]
  Potency: inactive
[9]
  Potency: inactive
[11]
  Potency: inactive
[12]
  Potency: inactive
[13]
  Potency: inactive
[14]
  Potency: inactive
[16]
  Potency: inactive
[17]
  Potency: inactive
[18]
  Potency: inactive

## COC(=O)c1cc(Cl)ccc1NS(=O)(=O)C(F)(F)F
[1]
  Potency: inactive
[2]
  Potency: inactive
[3]
  Potency: inactive
[4]
  Potency: inactive
[5]
  Potency: inactive
[6]
  Potency: inactive
[7]
  Potency: inactive
[9]
  Potency: inactive
[10]
  Potency: inactive
[11]
  Potency: inactive
[12]
  Potency: inactive
[13]
  Potency: inactive
[14]
  Potency: inactive
[15]
  Potency: inactive
[17]
  Potency: inactive
[18]
  Potency: inactive

## CC(CCc1ccc2c(c1)OCO2)NN (configuration not stated)
[1]
  Potency: inactive
[2]
  Potency: inactive
[3]
  Potency: inactive
[4]
  Potency: inactive
[5]
  Potency: inactive
[7]
  Potency: inactive
[20]
  Potency: inactive
[8]
  Potency: inactive
[9]
  Potency: inactive
[10]
  Potency: inactive
[11]
  Potency: inactive
[12]
  Potency: inactive
[13]
  Potency: inactive
[14]
  Potency: inactive
[15]
  Potency: inactive
[16]
  Potency: inactive
[17]
  Potency: inactive
[18]
  Potency: inactive
